The source made the active and inactive calls. How the source made its calls: active means hit-call score of the fitted dose curve at least 0.9, where 1 is the maximum; inactive means score below 0.9.
Assay: ATG_TCF_b_cat_CIS: Attagene CIS-FACTORIAL HepG2 Assay for human T-Cell-Factor with beta-catenin (TCF/b-cat) (AID 2282965)
Conditions: HepG2 TCF/beta-catenin cis-reporter transcription, actives raise or lower the signal
Experimental: ATG_CIS is a cell-based, multiplexed-readout assay that uses HepG2, a human liver cell line, with measurements taken at 24 hours after chemical dosing in a 24-well plate.ATG_TCF_b_cat_CIS is one of 52 assay component(s) measured or calculated from the ATG_CIS assay. It is designed to make measurements of mRNA induction, a form of inducible reporter, as detected with fluorescence intensity signals by Reverse transcription polymerase chain reaction (RT-PCR) and Capillary electrophoresis technology.Data from the assay component ATG_TCF_b_cat_CIS was analyzed into 1 assay endpoint. This assay endpoint, ATG_TCF_b_cat_CIS, was analyzed with bidirectional fitting relative to DMSO as the negative control and baseline of activity. Using a type of inducible reporter, measures of mRNA for gain or loss-of-signal activity can be used to understand the reporter gene at the transcription factor-level as they relate to the gene TCF7 and TCF7L2 and LEF1 and TCF7L1. Furthermore, this assay endpoint can be referred to as a primary readout, because this assay has produced multiple assay endpoints where this one serves a reporter gene function. To generalize the intended target to other relatable targets, this assay endpoint is annotated to the dna binding intended target family, where the subfamily is HMG box protein.
Human liver HepG2 cells are transiently transfected with multiple reporter transcription units (MRTUs) in 6-well plates using FuGene 6 reagent (Roche; 3 ml FuGene/1 mg DNA). The MRTU constructs are regulated by a cis-regulating element (promoter). […] A major difference between the CIS and TRANS system is that in CIS activities of endogenous TFs are measured, whereas the TRANS assay evaluates changes in activities of exogenous, chimeric NR-Gal4 proteins. […] At the end of 24 hour incubation, total RNA was isolated using TriZol reagent (Invitrogen). The isolated RNA is then reverse-transcribed using oligo(dT) primer and Mo-MLV reverse transcriptase (Invitrogen) with DNAse I (Ambion) treatment for 30 min. The one-tenth of the produced cDNA was amplified by PCR using Taq DNA polymerase (Invitrogen) and two reporter sequence-specific primers. The PCR products were fluorescently labeled by primer extension with 6-arboxyfluorescein (6-FAM) 5'-labeled reporter sequence-specific primer (2 min at 95 C, 20 s at 68 C and 10 min at 72 C) and these products were digested with 5U of HpaI (New England Biolabs) for 2h at 37 C. The fragments were purified using Qiaquick PCR columns (Qiagen), analyzed on an ABI 3130xL genetic analyzer (Applied Biosystems) with peak positions identified by using a set of X-rhodamine (ROX)-labeled MapMarker1000 molecular weight standards (BioVentures). The raw capillary electrophoresis data was processed using Attagraph software (Attagene).

Row | Structure (SMILES) | AC50 | outcome
1 | COC(C)CCO (stereo not given) | 187 µM (active) | 
2 | C=C(C)C(=O)O |  | inactive
3 | O=C[C@H](O)[C@H](O)[C@H](O)CO |  | inactive
4 | C[C@H]1C[C@H]2[C@@H]3CCC4=CC(=O)C=C[C@]4(C)[C@@]3(F)[C@@H](O)C[C@]2(C)[C@@]1(O)C(=O)COP(=O)(O)O |  | inactive
5 | Cc1ccccc1C=O |  | inactive
6 | CC(C)[C@H]1CC[C@@H](C)CC1=O |  | inactive
7 | Nc1cc([N+](=O)[O-])ccc1O |  | inactive
8 | CN(C)c1ccc(O)c2c1C[C@H]1C[C@H]3[C@H](N(C)C)C(=O)C(C(N)=O)=C(O)[C@@]3(O)C(=O)C1=C2O |  | inactive
9 | NCCNCCN |  | inactive
10 | C=C[C@@H](C)CCC=C(C)C |  | inactive
11 | Cc1ccc(Nc2ccc(O)c3c2C(=O)c2ccccc2C3=O)cc1 |  | inactive
12 | CC(C)=CCCC(C)CC=O (stereo not given) |  | inactive
13 | CCCCC(CC)COC(=O)/C=C\C(=O)OCC(CC)CCCC (stereo not given) |  | inactive
14 | c1ccc2sc(SN(C3CCCCC3)C3CCCCC3)nc2c1 |  | inactive
15 | CCCCO |  | inactive
16 | O=c1cc(-c2ccccc2)oc2cc(O)cc(O)c12 |  | inactive
17 | CC(CN1c2ccccc2Sc2ccccc21)N(C)C (stereo not given) | 33.4 µM (active) | 
18 | CCCCc1ccc(N)cc1 | 28.2 µM (active) | 
19 | CC1CC(OC(=O)c2ccccc2O)CC(C)(C)C1 (stereo not given) |  | inactive
20 | Sc1nc(S)nc(S)n1 |  | inactive

Row | Structure (SMILES) | AC50 | outcome
21 | C=CC(C)(O)CCC=C(C)CCC=C(C)C (stereo not given) |  | inactive
22 | CC1=CCC(O)(C(C)C)CC1 (stereo not given) |  | inactive
23 | CC(C)c1cccc(O)c1 |  | inactive
24 | CCCCCCCCCOC(C)=O |  | inactive
25 | CC1=CC(=O)NS(=O)(=O)O1 |  | inactive
26 | CCCCCCCCCCCCOCCO |  | inactive
27 | CCN(CC)CCOC(=O)c1ccc(N)cc1 |  | inactive
28 | Cc1ccc(C(=O)O)o1 |  | inactive
29 | CCc1c(C)cc(N)c(CC)c1N |  | inactive
30 | CC(C)Oc1ccccc1O |  | inactive
31 | CC(C)(Oc1ccc(CCNC(=O)c2ccc(Cl)cc2)cc1)C(=O)O |  | inactive
32 | CCCCCC=CCC(=O)OC |  | inactive
33 | CNCCO |  | inactive
34 | C=CCOC(=O)CCC1CCCCC1 |  | inactive
35 | Clc1ccc2c(c1)C(N1CCNCC1)=Nc1ccccc1O2 |  | inactive
36 | CSc1nnc(C(C)(C)C)c(=O)[nH]1 |  | inactive
37 | CN(CCOc1ccc(CC2SC(=O)NC2=O)cc1)c1ccccn1 (stereo not given) |  | inactive
38 | CC(CC(C)(C)C)CC(C)(C)CC(C)(C)C (stereo not given) |  | inactive
39 | CCC/C=C/C=O |  | inactive
40 | CCN(CC)c1ccc2c(-c3ccccc3C(=O)O)c3ccc(=[N+](CC)CC)cc-3oc2c1 | 30.8 µM (active) | 

Reference: PubChem BioAssay (EPA / NIEHS)
